About 83,000 compounds went through this panel and 20% of them were active in at least one assay; those are over-represented in the sample as a whole.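 Cells were grown in 96-well plates and exposed to the test compound at a single concentration for 48 hours; results are reported as percent growth, with values below 10 considered active.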 Calls of active or inactive are those of the source.
These compounds were tested on OVCAR-3 ovarian (assay: NCI-60 one-dose screen, 48 h (100 = growth as untreated, 0 = no growth, -100 = all killed)). Conditions: 10 µM unless noted.

Row | SMILES | growth
1 | CC1(C)NCCC[C@]2(C)[C@H]3CC[C@@H]4[C@H]5[C@H](C(=O)/C=C/c6ccco6)CC[C@]5(CO)CC[C@@]4(C)[C@]3(C)CC[C@@H]12 | 92.6% (inactive)
2 | Cc1ccc(-n2nc3c(c(C#N)c2=O)CC(c2ccccc2[N+](=O)[O-])C([N+](=O)[O-])=C3O)cc1 (stereo unspecified) | 87.5% (inactive)
3 | NC(=NCCCOc1ccc(F)cc1)Nc1ccc(Cl)cc1 | 89.6% (inactive)
4 | COc1ccc(-c2cnc3c(-c4cccc5cnccc45)cnn3c2)cc1 | 73.4% (inactive)
5 | CCOC(=O)c1cc(C#N)n2ccc3ccccc3c12 | 102% (inactive)
6 | N#CC(C(=O)/C(=N/NC(=O)c1ccccc1O)C(C#N)c1ccccc1)c1ccccc1 (stereo unspecified) | 68.7% (inactive)
7 | N#C/C(=C\c1cccc(C#N)c1)c1ccccc1 | 105% (inactive)
8 | Cc1nc2ccc(Cl)cn2c1-c1nnc(SCc2ccc([N+](=O)[O-])cc2)o1 | 66.8% (inactive)
9 | CCN(CC)CCn1c(=O)c2cc(OC)c(OC)cc2c2ccc3cc4c(cc3c21)OCO4 | 62.4% (inactive)
10 | COc1ccc2nc(-c3ccc(-c4noc(-c5cc(OC)c(OC)c(OC)c5)n4)cc3)[nH]c2c1 | 44.8% (inactive)
11 | O=C1C=CC(=O)N1c1cccc(Cl)c1 | 90.1% (inactive)
12 | O=C(O)c1ccc2c(c1)C(=O)N(Cc1ccccc1)C2=O | 103% (inactive)
13 | O=C(Cc1ccccc1)NNc1nc(Cl)nc(N2CCN(C(c3ccccc3)c3ccccc3)CC2)n1 | 101% (inactive)
14 | O=C(/C=C/c1c(-c2ccc(Cl)cc2)nn(-c2ccccc2)c1C(F)(F)F)c1ccc(Cl)cc1 | 95.3% (inactive)
15 | O=C1Nc2ccccc2/C1=C\c1c(-c2ccc(F)cc2)nc2ccccn12 | 62.1% (inactive)
16 | COc1cc(C2C3=C(COC3=O)N(CCO)c3cc4c(cc32)CCC4)cc(OC)c1OC (stereo unspecified) | -33.4% (active)

Row | SMILES | growth
17 | CC(c1ccccc1)C(C(=O)c1ccccc1)c1ccccc1 (stereo unspecified) | 110% (inactive)
18 | C#Cc1cccc(NC(=O)Nc2cccc(NC(=O)CCl)c2)c1 | -70.8% [8.25 µM] (active)
19 | Cc1nc2sccn2c1-c1cn2ccsc2n1 | 85.8% (inactive)
20 | C=CCn1c(-c2ccc(-c3nc4ccc(C)cc4[nH]3)cc2)n[nH]c1=S | 112% (inactive)
21 | COc1cc(CC(=O)n2ncc3ccc(N)cc32)cc(OC)c1OC | 108% (inactive)
22 | COC(=O)C(CC=O)C(=O)C(=O)Nc1cccc(C(F)(F)F)c1 (stereo unspecified) | 106% (inactive)
23 | CCNc1nc2ccc(Nc3ccnc4cc(Cl)ccc34)cc2[nH]1 | 107% (inactive)
24 | Cc1cc2c(c(C)c1Cl)C(=O)/C(=C/c1ccc(O)c(O)c1)O2 | 109% (inactive)
25 | O=C1/C=C/[C@@H](O)[C@@H]2C[C@@H](O)C[C@H]2/C=C/CCC[C@H](CCc2cccc3ccccc23)O1 | -48.1% (active)
26 | COc1cc2c(cc1OC)C(=O)/C(=C/c1cc(C)c(O)c(C)c1)S2 | -5.93% (active)
27 | COc1cc(NC(=O)CSc2nc3ccc(C)cc3c(=O)n2Cc2ccccc2)cc(OC)c1OC | 43.8% (inactive)
28 | CN1[C@@H]2CC[C@H]1/C(=C\c1ccccc1)C(=O)/C2=C/c1ccccc1 | 14.4% (inactive)
29 | Cc1ccc(C(=O)/C(=C/c2ccc([N+](=O)[O-])cc2)SCc2ccc(Cl)cc2)cc1 | 47.6% (inactive)
30 | CSc1nc2sc3cccc(Cl)c3n2c(=N)c1C#N | 110% (inactive)
31 | Cc1c2cc[nH]c(=O)c2c(C)c2c1[nH]c1cc(OCCN3CCN(C)CC3)ccc12 | 17.1% (inactive)
